In PubChem BioAssay AID504652 (National Center for Advancing Translational Sciences (NCATS), 2011):
In all, about 360,000 compounds went through this assay and about 11,000 (3.1%) were called active. No stated cut-off is given here; in the data, active means activity change below about -30%; inactive means the rest. The full list was thinned out, with actives kept by preference.

biological target: D(1A) dopamine receptor (Homo sapiens) (UniProt P21728); assay: Antagonist of Human D 1 Dopamine Receptor: qHTS; conditions: HEK293 TREx D1 cells, calcium flux, dopamine EC80; at 10 µM; active compounds read low
Outline: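 Antagonism measured as reduced calcium response to an EC80 dopamine addition following 180 s compound pre-read; cells were inducible HEK293 Trex D1 plated overnight at 30 C, read kinetically at 1 cycle/sec.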
On the % scale 0 is the no-effect control and ±100 the full control effect.

D(1A) dopamine receptor (Homo sapiens), sequence (P21728 whole entry, looked up): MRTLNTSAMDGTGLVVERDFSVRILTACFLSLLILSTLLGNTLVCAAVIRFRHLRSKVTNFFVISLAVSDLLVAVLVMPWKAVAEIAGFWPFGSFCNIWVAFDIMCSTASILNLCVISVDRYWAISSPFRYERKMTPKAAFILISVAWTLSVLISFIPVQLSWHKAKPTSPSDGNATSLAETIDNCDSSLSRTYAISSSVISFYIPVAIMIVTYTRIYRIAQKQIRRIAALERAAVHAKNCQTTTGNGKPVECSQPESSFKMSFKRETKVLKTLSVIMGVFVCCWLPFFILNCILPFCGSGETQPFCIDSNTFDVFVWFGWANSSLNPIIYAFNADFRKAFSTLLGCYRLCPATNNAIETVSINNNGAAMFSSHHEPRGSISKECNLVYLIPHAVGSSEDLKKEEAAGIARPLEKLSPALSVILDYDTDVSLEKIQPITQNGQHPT

Row | SMILES | activity change, negative = inhibition
1 | CNS(=O)(=O)c1cccc(C(=O)NCC2CCCCC2)c1 | 15.5% (inactive)
2 | Cc1ccc(-c2nn(CCC(=O)Nc3ccc(OC(F)(F)F)cc3)c(=O)c3ccccc23)cc1 | -11% (inactive)
3 | CCCCNC(=O)CSc1nc2cc3c(cc2c(=O)n1CCCCCC(=O)NCc1ccc2c(c1)OCO2)OCO3 | -9.04% (inactive)
4 | Cc1ccc(NC(=O)CN2C(=O)C(c3ccc(F)cc3)=NC23CCCCCC3)c(C)c1 | 2.24% (inactive)
5 | CSc1nn(Cc2cccc(C)c2)c(N)c1S(=O)(=O)c1ccccc1 | -16.3% (inactive)
6 | Cc1cc(C(=O)OCC(=O)c2c(N)n(C)c(=O)n(C)c2=O)c(C)o1 | -60.8% (active)
7 | Cc1ccc(S(=O)(=O)N2CCC(C(=O)Nc3cc(C)ccc3C)CC2)cc1 | 7.91% (inactive)
8 | COc1ccccc1CNS(=O)(=O)c1cc2c3c(c1)CCC(=O)N3CCC2 | -53% (active)
9 | CC(C)CC(NS(=O)(=O)c1ccc2c(c1)oc(=O)n2C)C(=O)NCc1ccccc1Cl (configuration not stated) | 14.8% (inactive)
10 | O=c1oc(-c2ccco2)nc2sc3c(c12)CCCCC3 | -12.2% (inactive)
11 | COc1ccc(OCC(=O)Nc2ccc(N3CCC(C)CC3)cc2)cc1 | -33.3% (active)
12 | Cc1ccc(O)c(NC(=O)CCS(=O)(=O)c2nc(-c3ccc4c(c3)OCO4)cc(C(F)(F)F)n2)c1 | -20.8% (inactive)
13 | Cc1ccccc1CNC(=O)CCCn1nc(C)c2sc3ccccc3c2c1=O | -0.115% (inactive)
14 | COc1ccc(-n2c(SCC(=O)NCc3ccco3)nnc2-c2c[nH]c3ccccc23)cc1 | -90% (active)
15 | Cc1cc(C(F)(F)F)c(C#N)c(SCC(=O)NC2CC2)n1 | -10.9% (inactive)
16 | O=C(CSc1nnc(SCc2ccc(F)cc2)s1)Nc1ccc(C(=O)O)cc1 | 6.86% (inactive)
17 | O=C(NCCCN1CCCC1=O)c1cccc(S(=O)(=O)NCc2ccccc2)c1 | -24.9% (inactive)
18 | CCOC(=O)c1cccc(NS(=O)(=O)c2cn(C)c(C)n2)c1 | 0.648% (inactive)
19 | Oc1ccc(Cl)cc1C1C=C(c2ccc3c(c2)OCO3)NC(c2ccc(F)c(Br)c2)N1 (configuration not stated) | -22.1% (inactive)

Row | SMILES | activity change, negative = inhibition
20 | CCn1cc(C(=O)N/N=C(/C)c2ccc(F)cc2)c(=O)c2cc(F)c(N3CCCC3)cc21 | 1.71% (inactive)
21 | N#CN1CCC(NS(=O)(=O)c2cccc(F)c2)C1 (configuration not stated) | -5.93% (inactive)
22 | CCCCN(CC)CCCNC(=O)c1nn(C)c2c1CS(=O)(=O)c1ccccc1-2 | 4.54% (inactive)
23 | CCc1ccccc1NC(=O)CSc1nnc(-c2ccccc2)c(-c2ccccc2)n1 | 6.16% (inactive)
24 | O=C(CCSCc1cccc(F)c1)NCc1ccccc1 | -0.666% (inactive)
25 | CCOC(=O)c1c(N)n(-c2cccc(C)c2C)c2nc3ccccc3nc12 | -1.89% (inactive)
26 | O=C(CN1CCN(c2ccc(F)cc2)CC1)Nc1cccc(C(F)(F)F)c1 | -2.58% (inactive)
27 | CC(CNc1ccc([N+](=O)[O-])cc1)NC(=O)c1ccccc1Br (configuration not stated) | -2.12% (inactive)
28 | COc1ccc(C(CCNCc2ccccc2F)c2ccc(F)cc2)cc1 (configuration not stated) | -7.29% (inactive)
29 | Cc1ccc(Cl)cc1-c1ccc(/C=N/n2cnnc2)o1 | -37.1% (active)
30 | Cc1ccc2nc(N3CCN(c4cccc(Cl)c4)CC3)c3nnnn3c2c1 | -5.5% (inactive)
31 | CN(CC(=O)NCC(c1ccccc1)N1CCCC1)S(=O)(=O)c1ccc(Cl)cc1 (configuration not stated) | 12.1% (inactive)
32 | Cc1nc(N2CCN(c3ccccn3)CC2)c2c(C)c(C(=O)Nc3ccc(F)cc3)sc2n1 | 1.11% (inactive)
33 | NS(=O)(=O)c1ccc2nc(NC(=O)C3=COCCO3)sc2c1 | 1.85% (inactive)
34 | Cc1ccc2nc(CN3CCN(S(=O)(=O)c4ccc(C)c(C)c4)CC3)oc2c1 | -3.02% (inactive)
35 | O=S(=O)(c1ccc2nc(NCc3ccccc3Cl)ccc2c1)N1CCCCC1 | 7.22% (inactive)
36 | C=CCSc1nsc(NC(=O)Nc2cccc(C(C)=O)c2)n1 | -31.6% (active)
37 | O=C(NCCNc1ccccc1[N+](=O)[O-])c1ccccc1F | 18.2% (inactive)
38 | CC(C)(C)NC(=O)NC(=O)COC(=O)Cc1ccc(Cl)cc1Cl | -36.3% (active)

Row | SMILES | activity change, negative = inhibition
39 | CC(C)(C)N(Cc1ccccc1)C(=O)c1ccncc1 | 1.43% (inactive)
40 | CCOC(=O)CSC1=Nc2ccccc2C2=NC(CCC(=O)NCc3ccc(F)cc3)C(=O)N12 (configuration not stated) | 7.77% (inactive)
41 | O=c1[nH]cnc2c1c(-c1ccccc1)cn2-c1ccc(F)cc1 | -39.4% (active)
42 | Cc1cccc(CC(=O)N2CC(=O)Nc3ccc(F)cc3C2c2ccccc2)c1 (configuration not stated) | -5.67% (inactive)
43 | CCn1cc(C(=O)N(C)Cc2ccccc2)c(=O)c2cc(S(=O)(=O)N3CCCCCC3)ccc21 | -14.7% (inactive)
44 | CCc1ccc(NC(=O)N2CCN(C(=O)c3nsc4ccccc34)CC2)cc1 | -22.5% (inactive)
45 | CN(C)CCN(C(=O)C1=COCCO1)c1nc2ccc(Cl)cc2s1 | -46.4% (active)
46 | COc1ccc(CCNc2ncnc3c2cnn3-c2ccc(C)cc2)cc1 | -63.8% (active)
47 | C#CCOCCOCCOCCNc1nc(N2CCN(C(=O)C(Cc3ccc(O)cc3)n3cc(C(N)CC(C)C)nn3)CC2)nc(N2CCN(C(=O)C(Cc3ccc(O)cc3)n3cc(C(N)C(C)CC)nn3)CC2)n1 (configuration not stated) | -10.5% (inactive)
48 | CCCN1CCN(CCCNC(=O)c2ccc3nc(Cc4ccccc4)oc3c2)CC1 | -1.19% (inactive)
49 | CCOc1c(OC)cccc1C(=O)NCC1(c2ccccc2)CCCC1 | 19% (inactive)
50 | Cc1cc(Cl)c(S(=O)(=O)N(C)C)cc1OCC(N)=O | 5.54% (inactive)
51 | CCOc1ccccc1NC(=O)CN1CCCN(Cc2cccc(Cl)c2)S1(=O)=O | 2.3% (inactive)
52 | CCC(C(=O)Nc1cccc(-c2nc3cccnc3s2)c1C)c1ccccc1 (configuration not stated) | -4.82% (inactive)
53 | COc1cccc(CNC(=O)C(=O)NCC(c2cccs2)S(=O)(=O)c2ccccc2)c1 (configuration not stated) | 10.2% (inactive)
54 | CCCOc1cccc(C(=O)Nc2cccc(NC(=O)c3ccc(C(C)(C)C)cc3)c2)c1 | -1.05% (inactive)
55 | CCOC(=O)c1nnn2c1nc(N1CCN(c3ccccc3)CC1)c1ccccc12 | -35.4% (active)
56 | Cc1[nH]n(C)c(=O)c1N=Nc1ccc(S(C)(=O)=O)cc1 | -33.8% (active)
57 | CCOc1ccc(CCNC(=O)CN(c2ccc(C)cc2)S(=O)(=O)N(C)C)cc1OCC | 6.83% (inactive)
